“And” between values parts separate entries of the source, which are not always exact repeats. Equal values may be shown once. Unmarked numbers belong to inactive results. Records with an inconclusive call do not appear. Entries that show only a call come without a potency. The source made the active and inactive calls. Calls follow the shape of the dose curve; as a rule, active = well fitted curve in the direction sought with a large enough effect; inconclusive = small, poorly fitted or top-dose-only effect, or another doubt; inactive = no such curve, though single readings can be large; an effect the other way counts as inactive or inconclusive.
Tests used:
[1] = target: Cytochrome P450 2C9 (Homo sapiens) (UniProt P11712); experiment: qHTS Assay for Inhibitors and Substrates of Cytochrome P450 2C9 (AID 883); conditions: recombinant CYP2C9, luciferin-H luminescence, 60 min; series mostly up to 11.4 µM; also: nearly all actives have a fitted effect of over 60% in size; also: potency is read from the fitted curve at half-maximal effect
Method in brief: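 CYP2C9 deoxyluciferin hydroxylation, 37C, 60 min with NADPH regeneration; 10nM enzyme, 100uM Luciferin-H (KM). Glo detection reagent stopped reaction; luminescence normalized to sulphaphenazole (57uM) full inhibition.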

[2] = target: Cytochrome P450 3A4 (Homo sapiens) (UniProt P08684); experiment: qHTS Assay for Inhibitors and Substrates of Cytochrome P450 3A4 (AID 884); conditions: recombinant CYP3A4, Luciferin-PPXE luminescence; series mostly up to 57.1 µM; also: nearly all actives have a fitted effect of over 50% in size; also: potency is read from the fitted curve at half-maximal effect
Method in brief: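 Luminescent readout of luciferin produced by CYP3A4 (20 nM) dealkylation of Luciferin-PPXE, 25 uM (its KM). NADPH-driven reaction ran 60 min at RT after 10 min compound preincubation; data scaled to 57 uM ketoconazole as 100% inhibition.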

[3] = target: Cytochrome P450 2D6 (Homo sapiens) (UniProt P10635); experiment: qHTS Assay for Inhibitors and Substrates of Cytochrome P450 2D6 (AID 891); conditions: recombinant CYP2D6, luciferin-ME EGE luminescence; series mostly up to 11.4 µM;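 also: luciferin methyl ether substrate demethylated by CYP2D6 with NADPH regeneration; nearly all actives have a fitted effect of over 60% in size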
Method in brief: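 Luminescent read-out of luciferin formed by 5 nM human CYP2D6 demethylating 30 uM Luciferin-ME EGE (Km level) over 60 min at room temperature after NADPH regeneration addition. Data normalized to full inhibition by 1.43 uM quinidine.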

[4] = target: Cytochrome P450 2C19 (Homo sapiens) (UniProt P33261); experiment: qHTS Assay for Inhibitors and Substrates of Cytochrome P450 2C19 (AID 899); conditions: recombinant CYP2C19, luciferin-H EGE luminescence; series mostly up to 11.4 µM; also: nearly all actives have a fitted effect of over 60% in size; also: potency is read from the fitted curve at half-maximal effect
Method in brief: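 In 50mM KPO4, the reaction held 5nM enzyme and KM-level (10uM) Luciferin-H EGE; it ran 60 min at 37C after NADPH regeneration and a 10 min compound preincubation. Luminescence values were scaled to 57uM ketoconazole as complete inhibition.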

[5] = target: Cytochrome P450 3A4 (Homo sapiens) (UniProt P08684); experiment: qHTS Assay for Activators of Cytochrome P450 3A4 (AID 885); conditions: recombinant CYP3A4, Luciferin-PPXE luminescence, 60 min; series mostly up to 57.1 µM; also: nearly all actives have a fitted effect of over 65% in size
Method in brief: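 Activators are scored by enhanced luminescence from CYP3A4 conversion of luciferin-PPXE (25uM, equal to KM) to luciferin, after 60 min at RT with an NADPH-regenerating system.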

Cytochrome P450 2D6 (Homo sapiens), sequence (P10635 whole entry, looked up): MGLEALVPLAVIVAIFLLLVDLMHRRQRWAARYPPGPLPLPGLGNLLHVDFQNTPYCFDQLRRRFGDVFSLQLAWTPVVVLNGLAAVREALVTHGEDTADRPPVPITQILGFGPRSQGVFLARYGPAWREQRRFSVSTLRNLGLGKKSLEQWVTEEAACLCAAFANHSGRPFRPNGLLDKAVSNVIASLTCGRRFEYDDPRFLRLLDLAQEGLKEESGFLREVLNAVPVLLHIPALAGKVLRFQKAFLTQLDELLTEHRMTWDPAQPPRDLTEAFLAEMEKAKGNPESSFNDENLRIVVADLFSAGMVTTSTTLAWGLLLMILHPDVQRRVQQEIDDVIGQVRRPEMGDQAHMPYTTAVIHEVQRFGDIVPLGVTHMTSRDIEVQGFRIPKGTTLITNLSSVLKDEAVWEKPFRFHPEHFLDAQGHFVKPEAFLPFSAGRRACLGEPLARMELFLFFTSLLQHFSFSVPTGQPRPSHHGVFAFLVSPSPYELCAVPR
Cytochrome P450 2C19 (Homo sapiens), sequence (P33261 whole entry, looked up): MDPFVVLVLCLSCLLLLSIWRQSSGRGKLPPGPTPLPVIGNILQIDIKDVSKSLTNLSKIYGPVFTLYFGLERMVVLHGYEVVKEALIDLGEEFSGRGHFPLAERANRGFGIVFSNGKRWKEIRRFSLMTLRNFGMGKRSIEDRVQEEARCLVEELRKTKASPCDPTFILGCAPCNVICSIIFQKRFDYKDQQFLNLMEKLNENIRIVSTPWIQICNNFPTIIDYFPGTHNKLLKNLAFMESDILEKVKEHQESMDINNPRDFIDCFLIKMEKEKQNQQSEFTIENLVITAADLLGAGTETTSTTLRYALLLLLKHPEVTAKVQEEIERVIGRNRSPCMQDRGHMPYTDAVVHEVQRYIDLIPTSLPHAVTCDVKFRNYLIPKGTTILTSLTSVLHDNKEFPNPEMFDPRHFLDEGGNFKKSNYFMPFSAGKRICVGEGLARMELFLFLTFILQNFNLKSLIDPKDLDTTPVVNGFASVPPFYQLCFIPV
Cytochrome P450 2C9 (Homo sapiens), sequence (P11712 whole entry, looked up): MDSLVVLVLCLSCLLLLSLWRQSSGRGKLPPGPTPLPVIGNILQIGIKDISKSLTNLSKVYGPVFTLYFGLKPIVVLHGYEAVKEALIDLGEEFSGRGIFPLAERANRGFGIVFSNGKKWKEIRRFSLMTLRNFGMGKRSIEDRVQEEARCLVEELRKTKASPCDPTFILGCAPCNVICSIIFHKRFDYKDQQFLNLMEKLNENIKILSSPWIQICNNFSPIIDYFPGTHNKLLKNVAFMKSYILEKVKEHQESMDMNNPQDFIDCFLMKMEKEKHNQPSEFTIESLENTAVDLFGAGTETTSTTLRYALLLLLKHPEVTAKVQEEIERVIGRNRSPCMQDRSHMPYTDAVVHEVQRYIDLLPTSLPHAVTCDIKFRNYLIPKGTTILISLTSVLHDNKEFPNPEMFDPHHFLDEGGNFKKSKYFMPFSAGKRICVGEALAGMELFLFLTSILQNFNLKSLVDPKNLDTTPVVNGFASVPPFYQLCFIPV
Cytochrome P450 3A4 (Homo sapiens), sequence (P08684 whole entry, looked up): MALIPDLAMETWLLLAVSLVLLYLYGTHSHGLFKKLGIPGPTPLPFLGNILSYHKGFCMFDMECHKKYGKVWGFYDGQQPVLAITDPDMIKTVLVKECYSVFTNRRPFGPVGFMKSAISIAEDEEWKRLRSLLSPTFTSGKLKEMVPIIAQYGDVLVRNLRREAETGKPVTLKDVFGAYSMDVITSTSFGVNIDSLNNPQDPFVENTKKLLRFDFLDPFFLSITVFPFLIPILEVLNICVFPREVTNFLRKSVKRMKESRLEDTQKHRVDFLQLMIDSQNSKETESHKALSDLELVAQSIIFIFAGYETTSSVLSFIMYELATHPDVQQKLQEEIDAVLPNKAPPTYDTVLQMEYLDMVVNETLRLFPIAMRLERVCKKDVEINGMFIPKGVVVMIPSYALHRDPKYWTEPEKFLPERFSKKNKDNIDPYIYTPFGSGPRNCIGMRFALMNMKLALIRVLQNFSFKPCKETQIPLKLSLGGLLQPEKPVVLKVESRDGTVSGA

SMILES | Potency [1] | activity change, negative = inhibition [2] | Potency [3] | Potency [4] | Potency [2] | activity change, positive = activation [5]
COC(=O)NC(c1ccc(Cl)cc1)C(C(C)=O)C(=O)OC (configuration not stated) | inactive | -15.4% [at 11.4 µM] | inactive | 1.58 µM (active) | – | –
COC(=O)NC(c1ccco1)[C@@]1(C(=O)OC)CCCC1=O (some centres not stated) | inactive | -10.6% [at 11.4 µM] | inactive | inactive | – | –
CCCc1cc2c(c(=O)o1)C(O)C1OC1C2=O (configuration not stated) | inactive | -24% [at 11.4 µM] | inactive | inactive | – | –
CCOC(=O)OCC1OC(c2cc(C)cc(C)c2)C=CC1OC(=O)OCC (configuration not stated) | inactive | – | inactive | inactive | 3.98 µM (active) | –
CC(=O)OCC1OC(C#CC2=CCCCC2)C=CC1OC(C)=O (configuration not stated) | inactive | -27.5% [at 11.4 µM] | inactive | inactive | – | –
CC(O)CCCCCCC/C=C/C=C/C(N)=O (configuration not stated) | inactive | -10.1% [at 11.4 µM] | inactive | inactive | – | –
CCC1OCCC=CC1C (configuration not stated) | inactive | -15% [at 11.4 µM] | inactive | inactive | – | –
CCCCCCC/C=C/C1=CC2(C)CC1(C)C(CCCCCCC)CC2=O (configuration not stated) | inactive | -15% [at 11.4 µM] | inactive | inactive | – | –
CC(=O)OCC1OC(c2ccc(C(C)=O)cc2)C=CC1OC(C)=O (configuration not stated) | inactive | -20.5% [at 11.4 µM] | inactive | inactive | – | –
COc1ccc(OC)c(C2OCCC=CC2C)c1 (configuration not stated) | inactive | -16.9% [at 11.4 µM] | inactive | inactive | – | –
COC(=O)NC(c1ccccc1)[C@]1(C(C)=O)CCCC1=O (some centres not stated) | inactive | -20.1% [at 11.4 µM] | inactive | inactive | – | –
COC(=O)NC(CC(C)=O)c1cccc(C)c1 (configuration not stated) | inactive | -19.5% [at 11.4 µM] | inactive | inactive | – | –
CC(=O)c1ccc(C2C=CC(O)C(CO)O2)cc1 (configuration not stated) | inactive | -3.24% [at 11.4 µM] | inactive | inactive | – | –
CC(C)CN1CCc2nc(-c3ccccc3)c3c(c2CC1)COC(C)C3 (configuration not stated) | inactive | -18.5% [at 11.4 µM] | inactive | inactive | – | –
O=C1C=C[C@@H](O)[C@@H]2[C@H]3C(=O)N(c4ccc(F)cc4F)C(=O)[C@@H]3CC[C@@H]12 | inactive | -59.6% [at 11.4 µM] | inactive | inactive | – | –
CCOC(=O)[C@]1(C(NC(=O)OC)c2cccc(C)c2)CCCC1=O (some centres not stated) | inactive | -23.1% [at 11.4 µM] | inactive | inactive | – | –
COc1cc(O)c(C(=O)/C=C/c2ccccc2)c(O)c1 | 2 µM (active) | -28.7% [at 11.4 µM] | inactive | 1.58 µM (active) | – | –
CC(=O)OCC1OC(C#CC(C)(C)C)C=CC1OC(C)=O (configuration not stated) | inactive | -15.4% [at 11.4 µM] and -10.3% [at 11.4 µM] | inactive | inactive | – | –
C=CCC1(c2ccccc2)Oc2ccc(C)cc2-c2nc3cc(Cl)c(Cl)cc3nc21 (configuration not stated) | inactive | -28.2% [at 11.4 µM] | inactive | inactive | – | –
CCN1C(C)=C(C(=O)OC)C(c2ccccc2)N2C(=O)[C@@]3(C(=O)OC)O[C@@]12C1C(=O)N(c2ccccc2)C(=O)C13 (some centres not stated) | inactive | -20.6% [at 11.4 µM] | inactive | inactive | – | –
COC(=O)NC(c1ccccc1)[C@@]1(C(=O)OC)CCCC1=O (some centres not stated) | inactive | -15.7% [at 11.4 µM] | inactive | inactive | – | –
CC1CCC(C(=O)O)NC1c1ccc(C#CCN(C)C)cc1 (configuration not stated) | inactive | -30.5% [at 11.4 µM] | – | inactive | – | –
COC(=O)NC(CC(C)=O)c1ccc(Cl)cc1 (configuration not stated) | inactive | -19.1% [at 11.4 µM] | – | inactive | – | –
C=C/C1=C/Cc2ccccc2C(C[N+](=O)[O-])C(C(=O)OC)(C(=O)OC)C1 (configuration not stated) | inactive | – | inactive | – | – | -46.3% [at 11.4 µM]
CC1CCC2C(=O)N3C(CCC(C)[C@@H]3c3ccc(Br)cc3)C(=O)N2C1c1ccc(Br)cc1 (some centres not stated) | 3.16 µM (active) | – | inactive | – | – | -48.7% [at 11.4 µM]
COC(=O)NC(CC(C)=O)c1cccc(F)c1 (configuration not stated) | inactive | -53.6% [at 11.4 µM] | – | inactive | – | –
C=C(C)C(O)C(CC/C=C(\C)C(=O)OCC)OC (configuration not stated) | inactive | -25.2% [at 11.4 µM] | – | inactive | – | –
